From PubChem BioAssay
Compounds with a hit are over-represented: about 1.2% of the library has one in this group of screens.
RGS4-Gao reg: modulators of RGS4 binding to Galphao, primary screen, biochemical, multiplexed bead flow cytometry | Guanine nucleotide-binding protein G(o) subunit alpha (Homo sapiens), P09471 | actives lie on both sides | binding response (% of control), % at 10 µM | hit rate 0.33% among 220,000 | AID 1415, 2008; in the data active means binding response below about 49% or above about 150%; inactive means in between;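 further: fluorescent Galphao activated with aluminum fluoride binding bead-coupled RGS4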
Target sequence (P09471 whole entry, looked up): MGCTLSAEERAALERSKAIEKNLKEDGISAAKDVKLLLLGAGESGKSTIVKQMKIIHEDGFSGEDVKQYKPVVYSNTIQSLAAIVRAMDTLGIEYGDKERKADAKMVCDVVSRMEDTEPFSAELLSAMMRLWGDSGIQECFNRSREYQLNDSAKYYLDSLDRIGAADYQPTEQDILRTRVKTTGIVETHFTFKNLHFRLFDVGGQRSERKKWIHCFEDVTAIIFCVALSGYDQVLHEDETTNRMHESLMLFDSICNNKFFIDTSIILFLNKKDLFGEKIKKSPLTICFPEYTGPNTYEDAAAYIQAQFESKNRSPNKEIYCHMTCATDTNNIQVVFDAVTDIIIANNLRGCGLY
Avidin bead fluor: green autofluorescence of compounds with avidin beads – biophysical, 488/530 nm, flow cytometry, artefact control, profiling panel; compound fluorescence 488/530 nm; hits give high values; AID 1775, 2009; hit rate 0.38% among 220,000; fluorescence (KMESF) at 10 µM; in the data active means fluorescence above about 47
GSH fluor: compound fluorescence on glutathione beads, profiling panel, artefact control, biophysical, 488/530 nm, flow cytometry; fluorescence (KMESF) at 10 µM; hit rate 0.25% among 190,000; AID 1776, 2009; GSH beads flow cytometry, compound fluorescence 488/530 nm; hits give high values; in the data active means fluorescence above about 89;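 further: glutathione beads carrying GST-tagged Bcl family fusion proteins plus one bare bead set; values are compound well signal with DMSO vehicle wells as background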
RGS7-Gao: RGS7-Galphao binding modulators, primary screen, biochemical, multiplexed bead flow cytometry; Guanine nucleotide-binding protein G(o) subunit alpha (Homo sapiens), P09471; actives lie on both sides; binding response (% of control), % at 10 µM; hit rate 0.35% among 220,000; AID 1439, 2008; in the data active means binding response below about 49% or above about 150%; inconclusive means no clear call, values can overlap the other calls; inactive means in between;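 further: fluorescent Galphao held in activated GDP-AlF4 state binding bead-coupled RGS7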
RGS8-Gao: RGS8-Galphao binding modulators, primary screen, biochemical, multiplexed bead flow cytometry; Guanine nucleotide-binding protein G(o) subunit alpha (Homo sapiens), P09471; hit rate 0.34% among 220,000; actives lie on both sides; response (percent of control binding), % at 10 µM; AID 1423, 2008; in the data active means response below about 60% or above about 140%; inactive means in between;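 further: Galphao activated as the GDP aluminium fluoride complex binding bead-coupled RGS8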
RGS16-Gao: modulators of RGS16 binding to Galphao, primary screen, biochemical, human proteins, multiplexed bead flow cytometry; Regulator of G-protein signaling 16 (Homo sapiens) + Guanine nucleotide-binding protein …; bead-based flow cytometry RGS16-Galphao binding, fluorescence; actives lie on both sides; binding response (% of control), % at 10 µM; hit rate 0.38% among 220,000;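 further: Galphao activated by GDP with aluminum fluoride before binding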
Target sequence (O15492 whole entry, looked up): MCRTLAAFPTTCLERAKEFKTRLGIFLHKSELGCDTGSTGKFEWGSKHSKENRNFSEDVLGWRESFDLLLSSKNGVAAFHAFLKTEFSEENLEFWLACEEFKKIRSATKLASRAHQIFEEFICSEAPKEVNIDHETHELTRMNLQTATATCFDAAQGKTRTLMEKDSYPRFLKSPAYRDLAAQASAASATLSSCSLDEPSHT
Target sequence (P09471 whole entry, looked up): as the sequence (P09471 whole entry, looked up) above
RGS4-Gao HTS: modulators of RGS–Galpha-o binding, primary screen, biochemical, multiplexed beads, flow cytometry, RGS4/7/8/16/19; shares compounds with RGS16-Gao; multiplexed bead flow cytometry; RGS4–Galpha-o binding response, % at 10 µM; hit rate 99% among 1,600; AID 1504, 2009;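 further: fluorescently labeled Galpha-o bound to GDP with aluminium fluoride binding biotinylated RGS beads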
Avidin counter: disruption of biotin probe capture by avidin, counter-screen for RGS protein interaction modulators, biochemical, flow cytometry, bead-based; shares compounds with RGS16-Gao; streptavidin beads, fluorescein-biotin binding; inhibition, % at 10 µM; 1,700 tested, under 10 active; AID 1783, 2009;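 active means inhibition above 50%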;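 further: median green fluorescence of gated singlet beads compared with DMSO control wells; 0% = DMSO wells and 100% = complete loss of bead fluorescence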
RGS8-Gao single: RGS8-Galphao binding modulators, confirmation, biochemical, multiplexed bead flow cytometry, single concentration; shares compounds with RGS16-Gao; bead-based flow cytometry RGS8-Galphao binding, fluorescence; actives lie on both sides; binding response (% of control), % at 10 µM; hit rate 3% among 1,700; in the data active means binding response below about 72% or above about 130%; inactive means in between;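 further: Galphao activated as GDP AlF4 complex before binding bead RGS8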
RGS7-Gao single: RGS7-Galphao binding modulators, confirmation, biochemical, multiplexed bead flow cytometry, single concentration. hit rate 7.8% among 1,700. bead-based flow cytometry RGS7-Galphao binding; actives lie on both sides. shares compounds with RGS16-Gao. AID 1837, 2009. response (percent of control binding), % at 10 µM; in the data active means response below about 75% or above about 130%; inactive means in between;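 further: fluorescent Galphao activated with GDP and aluminum fluoride binding bead-coupled RGS7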
RGS16-Gao single: modulators of RGS16-Galphao protein binding, confirmation, biochemical, single concentration, multiplexed bead flow cytometry | shares compounds with RGS16-Gao | bead-based flow cytometry; actives lie on both sides | response (% of control binding), % at 10 µM | hit rate 4% among 1,700 | AID 1838, 2009; in the data active means response below about 74% or above about 130%; inactive means in between;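 further: Galphao activated as the GDP aluminium fluoride complex binding bead-coupled RGS16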
RGS4-Gao confirm: modulators of RGS4-Galphao protein binding, confirmation, biochemical, single concentration, multiplexed bead flow cytometry | actives lie on both sides | hit rate 4% among 1,700 | binding response (% of control), % at 10 µM | shares compounds with RGS16-Gao; in the data active means binding response below about 74% or above about 130%; inactive means in between
RGS19-Gao conf: regulators of RGS19-Galphao binding, confirmation, biochemical, single point, multiplexed bead flow cytometry; shares compounds with RGS16-Gao; bead-based flow cytometry RGS19-Galphao binding; actives lie on both sides; response (percent of control binding), % at 10 µM; hit rate 5% among 1,700; AID 1841, 2009; in the data active means response below about 50% or above about 160%; inactive means in between;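 further: 100% = no compound control and 0% = blank background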
Numbers without * were called inactive; u = inconclusive; x = no result given; [ ] = remark or other dose. Unless noted, how the calls were made is not given here.

SMILES | RGS4-Gao reg | Avidin bead fluor | GSH fluor | RGS7-Gao | RGS8-Gao | RGS16-Gao | RGS4-Gao HTS | Avidin counter | RGS8-Gao single | RGS7-Gao single | RGS16-Gao single | RGS4-Gao confirm | RGS19-Gao conf
CCN(CC)CCN1C(=O)c2ccccc2NC1c1ccccc1F (centres undefined) | 88 | 3 | 23 | 90 | 75 | 23* | 88* | x | x | x | x | x | x
Cc1ccc(C(=O)NCCCn2ccnc2)cc1[N+](=O)[O-] | 98 | 10 | 9 | 104 | 103 | 102 | x | x | x | x | x | x | x
CNc1nc(N)nc(-c2cc(Cl)ccc2OC)n1 | 100 | 14 | 7 | 109 | 99 | 99 | x | x | x | x | x | x | x
O=C(O)c1ccccc1Sc1ccccc1S(=O)(=O)NC1CCCCC1 | -11* | -2 | x | u | 7.1* | -4.7* | x | 1 | 94 | 90 | 95 | 95 | 106
O=C(Nc1ccc(Nc2ccncc2)cc1)c1ccc(Nc2ccnc3ccc([N+](=O)[O-])cc23)cc1 | 24* | -1 | x | u | 59* | 36 | x | -1 | 104 | 88 | 99 | 90 | 87
COC(=O)c1ccc(C(=O)OC)c(NC(=O)CSc2ccccn2)c1 | 107 | 87* | 21 | 157*[activator] | 100 | 101 | 107* | 1 | 98 | 101 | 100 | 100 | 108
N#Cc1nc(-c2ccccc2F)oc1NCCN1CCOCC1 | 149 | 2 | 23 | 134 | 176*[activator] | 275 | 149* | -1 | 98 | 99 | 96 | 97 | 92
O=C(CN1CCN(C(=O)c2ccco2)CC1)Nc1ccc2c(c1)OCCO2 | 122 | 223* | 36 | 178*[activator] | 99 | 108 | 122* | 0 | 97 | 94 | 95 | 99 | 98
Cn1cccc1/C=C1\SC(=O)N(CC(=O)Nc2ccc(Cl)cc2)C1=O | 102 | x | 14 | 100 | 98 | 98 | x | x | x | x | x | x | x
COc1ccc(S(=O)(=O)N(C)c2c(C)n(C)n(-c3ccccc3)c2=O)cc1OC | 119 | 107* | 25 | 203*[activator] | 100 | 105 | 119* | 3 | 92 | 67* | 74* | 71* | 50*
Cc1cc(C)n2nc(Sc3ncccc3[N+](=O)[O-])nc2n1 | 103 | 7 | x | u | 99 | 101 | x | x | x | x | x | x | x
COC(=O)c1ccccc1OCCCCN1CC(C)OC(C)C1 (centres undefined) | 113 | 173* | 9 | 254*[activator] | 99 | 102 | 113* | 2 | 92 | 59* | 83 | 70* | 46*
Cc1ccc(S(=O)(=O)C(F)(F)F)cc1NC(=O)c1cccnc1 | 108 | 30 | 21 | 108 | 122 | 181*[activator] | 108* | -2 | 101 | 100 | 100 | 103 | 98
Cc1c(/C=N/NC(=O)c2cccnc2)c2ccccc2n1Cc1ccccc1 | 120 | 8 | 22 | 154*[activator] | 106 | 115 | 120* | 3 | 103 | 124 | 106 | 114 | 111
CC(C)CNC(=O)COC(=O)CCC(=O)c1ccc(Cl)cc1 | 96 | 7 | 12 | 99 | 96 | 81 | x | x | x | x | x | x | x
Cc1c(Cl)cccc1NC(=S)N1CCN(Cc2ccccc2)CC1 | 107 | 29 | 17 | 110 | 126 | 226 | x | 2 | 102 | 106 | 101 | 101 | 93
O=C(Cn1cnc2c(cnn2-c2ccccc2)c1=O)Nc1ccc(S(=O)(=O)N2CCOCC2)cc1 | 95 | 10 | 11 | 90 | 77 | 20* | 95* | 2 | 97 | 93 | 95 | 93 | 189*[activator]
O=C(O)CC1(CC(=O)Nc2ccc3sccc3c2)CCCCC1 | 101 | 6 | x | u | 104 | 104 | x | x | x | x | x | x | x
O=C(NCCN=C1NS(=O)(=O)c2ccccc21)c1ccc2nccnc2c1 | 99 | 3 | 18 | 99 | 100 | 100 | x | x | x | x | x | x | x
CCOc1ccc(-n2c(C)nc3cc(C(=O)NCCCN4CCOCC4)ccc32)cc1 | 107 | 8 | 34 | 107 | 117 | 151 | x | x | x | x | x | x | x
COc1cc(C(=O)OCC#N)ccc1OCc1c(C)noc1C | 104 | 9 | x | u | 100 | 100 | x | x | x | x | x | x | x
N=C1S/C(=C\c2cccc3ccccc23)C(=O)N1c1ccc(F)cc1 | 100 | 10 | 8 | 99 | 101 | 101 | x | x | x | x | x | x | x
CCCC(=O)Nc1cccn(Cc2ccccc2Br)c1=O | x | x | 39 | x | x | x | x | 0 | 100 | 102 | 100 | 99 | 114
CCN(C(=O)COC(=O)c1ccc(Cl)c(N)c1)C1CCS(=O)(=O)C1 (centres undefined) | 104 | 6 | 12 | 110 | 103 | 105 | x | x | x | x | x | x | x
CCn1c(CSc2nc3ccccc3s2)nnc1SCC(=O)c1ccc(O)c(O)c1 | 68 | 4 | 268* | 67 | 76 | 65 | x | x | x | x | x | x | x
